Growth inhibition data for ten molecules are collected here from PubChem BioAssay (NCI).

A short description of assay [1]: NCI Yeast Anticancer Drug Screen. Data for the rad50 strain (AID 155).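 Also: 0% = growth of vehicle-only cultures of the same strain.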 As to conditions: S. cerevisiae rad50 strain growth inhibition, active compounds read high. The method in brief: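 Yeast carrying a defined DNA repair defect were exposed to test compounds, and growth was compared with vehicle-treated controls to give percent inhibition.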
A short description of assay [2]: NCI Yeast Anticancer Drug Screen. Data for the mec2-1 strain (AID 157). The following applies: S. cerevisiae mec2-1 strain, active compounds read high. The method in brief:
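Cells of the genetically defined mec2-1 yeast strain are incubated with test compound. Inhibition of growth is calculated against vehicle-treated controls.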

Assay [3] in a line: NCI Yeast Anticancer Drug Screen. Data for the sgs1 mgt1 strain (AID 161).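 Also: 0% = growth of cultures given vehicle only.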 The following applies: S. cerevisiae sgs1 mgt1 strain, active compounds read high. The method in brief:
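Test agents were incubated with a DNA-repair-mutant yeast strain. Growth was then read and compared against vehicle-treated controls.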

Assay [4] in a line: NCI Yeast Anticancer Drug Screen. Data for the cln2 rad14 strain (AID 165).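 Also: 0% = growth equal to vehicle treated cultures.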 The following applies: S. cerevisiae cln2 rad14 strain, active compounds read high. The method in brief:
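The screen exposed genetically defined yeast (cln2 rad14) to test compounds and scored growth inhibition relative to vehicle-treated controls.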

Assay [5] in a line: NCI Yeast Anticancer Drug Screen. Data for the bub3 strain (AID 167). The following applies: S. cerevisiae bub3 mutant strain, active compounds read high. The method in brief: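 Compounds were applied to a genetically altered yeast strain carrying a cell-cycle control defect. Growth inhibition was scored against vehicle-treated controls.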
Assay [6] can be described thus: NCI Yeast Anticancer Drug Screen. Data for the mlh1 rad18 strain (AID 175). As to conditions: S. cerevisiae mlh1 rad18 strain growth inhibition, active compounds read high. The method in brief: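 Compound-treated yeast growth, normalised to vehicle controls. Strain bears defined DNA repair mutations.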
Where [7] appears, read: at 5.0 µM (retest, dose inferred, filed as 0.5).
[8] abbreviates: at 50.0 µM (retest, dose inferred, filed as 5.0).

Structures are written as SMILES. The panel holds about 79,000 compounds, 15% with a hit somewhere; the sample as a whole holds those more often. A number with no mark means an inactive call. Active and inactive are the calls of the source. Rule as the data show it: active = growth inhibition above about 70%; inactive = the rest.

`FC(F)(F)c1[nH]nc(-c2cc3ccccc3o2)c1N=NN1CCOCC1`: the growth inhibition was 99% (active) in assay [1] (setting [7]); 99% (active) in assay [1] (setting [8]); 99.2% (active) in assay [1] (at 50.0 µM); 100% (active) in assay [2] (setting [7]); 99% (active) in assay [2] (setting [8]); 99.5% (active) in assay [2] (at 50.0 µM). In addition, the growth inhibition in assay [3] (setting [7]) is 100% (active); in assay [3] (setting [8]) it was 99% (active); in assay [3] (at 50.0 µM), 99.5% (active); in assay [4] (setting [7]) it was 99% (active); in assay [4] (setting [8]) it was 99% (active); in assay [4] (at 50.0 µM) it was 99.6% (active). For the same molecule, the growth inhibition in assay [5] (setting [7]) is 100% (active); in assay [5] (setting [8]), 99% (active); in assay [5] (at 50.0 µM), 99.5% (active); in assay [6] (setting [7]), 100% (active); in assay [6] (setting [8]), 99% (active); in assay [6] (at 50.0 µM), 99.5% (active).
Consider `Nc1nc2c(ccc3ccccc32)s1`, for which the growth inhibition is -3% in assay [1] (setting [7]); 36% in assay [1] (setting [8]); 66% in assay [1] (at 50.0 µM); -17% in assay [2] (setting [7]); 37% in assay [2] (setting [8]); 50.6% in assay [2] (at 50.0 µM). The growth inhibition was 6% in assay [3] (setting [7]); 54% in assay [3] (setting [8]); 67.5% in assay [3] (at 50.0 µM); 14% in assay [4] (setting [7]); 33% in assay [4] (setting [8]); 61.2% in assay [4] (at 50.0 µM). Besides, the growth inhibition is -22% in assay [5] (setting [7]); 52% in assay [5] (setting [8]); 56.9% in assay [5] (at 50.0 µM); 1% in assay [6] (setting [7]); 72% (active) in assay [6] (setting [8]); 57.6% in assay [6] (at 50.0 µM).
Consider `CCC(=O)/C(=C\I)c1ccccc1`, for which the growth inhibition in assay [1] (setting [7]) was 26%; in assay [1] (setting [8]), 26%; in assay [1] (at 50.0 µM), 89.3% (active); in assay [2] (setting [7]), -6%; in assay [2] (setting [8]) it was -6%; in assay [2] (at 50.0 µM), 92.2% (active). Moreover, the growth inhibition in assay [3] (setting [7]) was 23%; in assay [3] (setting [8]), 23%; in assay [3] (at 50.0 µM), 86.7% (active); in assay [4] (setting [7]), 8%; in assay [4] (setting [8]), 8%; in assay [4] (at 50.0 µM) it was 89.9% (active). In addition, the growth inhibition is 7% in assay [5] (setting [7]); 7% in assay [5] (setting [8]); 89.5% (active) in assay [5] (at 50.0 µM); 21% in assay [6] (setting [7]); 21% in assay [6] (setting [8]); 85.5% (active) in assay [6] (at 50.0 µM).
`O=C(C(=O)c1ccncc1)c1ccccc1`: the growth inhibition is -148% in assay [1] (setting [7]); -127% in assay [1] (setting [8]); 7.6% in assay [1] (at 50.0 µM); -52% in assay [2] (setting [7]); -55% in assay [2] (setting [8]); 23.1% in assay [2] (at 50.0 µM). Besides, the growth inhibition was -58% in assay [3] (setting [7]); -63% in assay [3] (setting [8]); -5.6% in assay [3] (at 50.0 µM); -59% in assay [4] (setting [7]); -59% in assay [4] (setting [8]); 34% in assay [4] (at 50.0 µM). Also, the growth inhibition in assay [5] (setting [7]) was -64%; in assay [5] (setting [8]), -83%; in assay [5] (at 50.0 µM) it was -12.2%; in assay [6] (setting [7]), -117%; in assay [6] (setting [8]) it was -114%; in assay [6] (at 50.0 µM) it was -14.6%.
As to `O=C1NC(c2cccc3ccccc23)Nc2ccc(Cl)cc21` (stereo not given), the growth inhibition in assay [1] (setting [7]) was 18%; in assay [1] (setting [8]), 95% (active); in assay [1] (at 50.0 µM) it was 74% (active); in assay [2] (setting [7]), 10%; in assay [2] (setting [8]), 96% (active); in assay [2] (at 50.0 µM), 84.8% (active). Also, the growth inhibition in assay [3] (setting [7]) was 5%; in assay [3] (setting [8]), 97% (active); in assay [3] (at 50.0 µM), 83% (active); in assay [4] (setting [7]), 12%; in assay [4] (setting [8]), 85% (active); in assay [4] (at 50.0 µM) it was 56.3%. In addition, the growth inhibition in assay [5] (setting [7]) is 1%; in assay [5] (setting [8]) it was 96% (active); in assay [5] (at 50.0 µM), 80.6% (active); in assay [6] (setting [7]) it was 20%; in assay [6] (setting [8]), 94% (active); in assay [6] (at 50.0 µM), 77.2% (active).
In the case of `CCOC(=O)c1c(-c2ccccc2)csc1NC(=O)CBr`, the growth inhibition in assay [1] (setting [7]) was 22%; in assay [1] (setting [8]) it was 98% (active); in assay [1] (at 50.0 µM), 99.1% (active); in assay [2] (setting [7]), 11%; in assay [2] (setting [8]), 99% (active); in assay [2] (at 50.0 µM), 98.3% (active). In addition, the growth inhibition in assay [3] (setting [7]) is 30%; in assay [3] (setting [8]) it was 99% (active); in assay [3] (at 50.0 µM), 52.5%; in assay [4] (setting [7]), 3%; in assay [4] (setting [8]), 98% (active); in assay [4] (at 50.0 µM), 91.8% (active). Moreover, the growth inhibition in assay [5] (setting [7]) was 7%; in assay [5] (setting [8]), 97% (active); in assay [5] (at 50.0 µM), 94.2% (active); in assay [6] (setting [7]), 49%; in assay [6] (setting [8]) it was 98% (active); in assay [6] (at 50.0 µM), 99.2% (active).
Regarding `CN(C)c1ccc(/C=N/N=C(\C#N)[S][Sn]([Cl])([c]2ccccc2)[c]2ccccc2)cc1`, the growth inhibition in assay [1] (setting [7]) was 98% (active); in assay [1] (setting [8]) it was 95% (active); in assay [1] (at 50.0 µM), 97.5% (active); in assay [2] (setting [7]), 98% (active); in assay [2] (setting [8]), 96% (active); in assay [2] (at 50.0 µM) it was 97.3% (active). Also, the growth inhibition is 98% (active) in assay [3] (setting [7]); 96% (active) in assay [3] (setting [8]); 97.5% (active) in assay [3] (at 50.0 µM); 98% (active) in assay [4] (setting [7]); 89% (active) in assay [4] (setting [8]); 95% (active) in assay [4] (at 50.0 µM). For the same molecule, the growth inhibition in assay [5] (setting [7]) is 98% (active); in assay [5] (setting [8]) it was 95% (active); in assay [5] (at 50.0 µM), 97% (active); in assay [6] (setting [7]), 97% (active); in assay [6] (setting [8]) it was 96% (active); in assay [6] (at 50.0 µM) it was 97.2% (active).
Take `CCOC(=O)/C=C(\C)Sc1cc(O)c2ccccc2c1O`: the growth inhibition in assay [1] (setting [7]) was -3%; in assay [1] (setting [8]), 22%; in assay [1] (at 50.0 µM), 68.9%; in assay [2] (setting [7]), -1%; in assay [2] (setting [8]), 28%; in assay [2] (at 50.0 µM), 79.5% (active). Moreover, the growth inhibition is 1% in assay [3] (setting [7]); 37% in assay [3] (setting [8]); 72.5% (active) in assay [3] (at 50.0 µM); 1% in assay [4] (setting [7]); 3% in assay [4] (setting [8]); 8% in assay [4] (at 50.0 µM). In addition, the growth inhibition in assay [5] (setting [7]) is -5%; in assay [5] (setting [8]), 15%; in assay [5] (at 50.0 µM) it was 73% (active); in assay [6] (setting [7]), -2%; in assay [6] (setting [8]), 53%; in assay [6] (at 50.0 µM), 76.1% (active).
For the molecule `O=NN(CCCl)C(=O)Oc1cc(Cl)c(Cl)cc1Cl`, the growth inhibition in assay [1] (setting [7]) is 71% (active); in assay [1] (setting [8]), 98% (active); in assay [1] (at 50.0 µM), 87.8% (active); in assay [2] (setting [7]) it was 79% (active); in assay [2] (setting [8]) it was 100% (active); in assay [2] (at 50.0 µM), 92.7% (active). The growth inhibition in assay [3] (setting [7]) was 84% (active); in assay [3] (setting [8]), 100% (active); in assay [3] (at 50.0 µM), 92.7% (active); in assay [4] (setting [7]), 37%; in assay [4] (setting [8]), 99% (active); in assay [4] (at 50.0 µM), 90.5% (active). In addition, the growth inhibition is 48% in assay [5] (setting [7]); 100% (active) in assay [5] (setting [8]); 92% (active) in assay [5] (at 50.0 µM); 96% (active) in assay [6] (setting [7]); 99% (active) in assay [6] (setting [8]); 91% (active) in assay [6] (at 50.0 µM).
As for `CCCCCCCCCCCCCCCCC1CCc2ccccc21` (stereo not given), the growth inhibition in assay [1] (setting [7]) is 4%; in assay [1] (setting [8]), 4%; in assay [1] (at 50.0 µM) it was 56.8%; in assay [2] (setting [7]), -2%; in assay [2] (setting [8]), -6%; in assay [2] (at 50.0 µM) it was 64.3%. The growth inhibition in assay [3] (setting [7]) is 11%; in assay [3] (setting [8]) it was 13%; in assay [3] (at 50.0 µM) it was 79.4% (active); in assay [4] (setting [7]), 23%; in assay [4] (setting [8]), 28%; in assay [4] (at 50.0 µM) it was 89.8% (active). In addition, the growth inhibition was 38% in assay [5] (setting [7]); 39% in assay [5] (setting [8]); 75.8% (active) in assay [5] (at 50.0 µM); -2% in assay [6] (setting [7]); 11% in assay [6] (setting [8]); 86% (active) in assay [6] (at 50.0 µM).
